In PubChem BioAssay AID1159580 (chemical genetic matrix, 2015):
Values joined by “and” are separate entries in the source; they are usually repeats but may differ in a detail not shown here. Identical values can stand only once. Hit rate of the full screen: of about 5,500 compounds, about 2,000 (36%) were called active. Not shown: some 18% with an inconclusive outcome. Rule as the data show it: active = normalized growth mostly below about 0.91 (no sharp cut-off); inconclusive = no clear call, values can overlap the other calls; inactive = mostly above about 0.92. Some of the results follow.

Assay: chemical genetic growth profiling, strain panel (AID 1159580);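 also: tested at 20 µM; growth read once vehicle control cultures reached saturation at 30 °C; 1 = growth at the plate median or of vehicle wells; lower values mean less growth of the strain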
Conditions: S. cerevisiae deletion strains, growth OD

Measured: normalized growth

CC(C)=CCOc1c2occc2cc2ccc(=O)oc12
active: locus YAL013W, strain DEP1, stronger effect = lower value 0.734 | locus YAL026C, strain drs2, stronger effect = lower value 0.874 | locus YAL030W, strain snc1, stronger effect = lower value 0.928 | locus YBL061C, strain skt5, stronger effect = lower value 0.892 | locus YBR009C, strain hhf1, stronger effect = lower value 0.851 | locus YBR021W, strain FUR4, stronger effect = lower value 0.74 | locus YBR023C, strain chs3, stronger effect = lower value 0.864 | locus YBR171W, strain sec66, stronger effect = lower value 0.865 | locus YBR229C, strain ROT2, stronger effect = lower value 0.896 | locus YBR279W, strain paf1, stronger effect = lower value 0.921 | locus YCL011C, strain gbp2, stronger effect = lower value 0.849 | locus YCL016C, strain dcc1, stronger effect = lower value 0.859 | locus YCL029C, strain bik1, stronger effect = lower value 0.804 | locus YCL061C, strain MRC1, stronger effect = lower value 0.876 | locus YCL069W, strain vba3, stronger effect = lower value 0.912 | locus YDL035C, strain GPR1, stronger effect = lower value 0.857 | locus YDL074C, strain BRE1, stronger effect = lower value 0.606 | locus YDL101C, strain DUN1, stronger effect = lower value 0.559 | locus YDL185W, strain tfp1, stronger effect = lower value 0.875 | locus YDL192W, strain arf1, stronger effect = lower value 0.67 | locus YDR001C, strain nth1, stronger effect = lower value 0.899 | locus YDR101C, strain arx1, stronger effect = lower value 0.808 | locus YDR137W, strain rgp1, stronger effect = lower value 0.729 | locus YDR150W, strain NUM1, stronger effect = lower value 0.899 | locus YDR162C, strain NBP2, stronger effect = lower value 0.507 | locus YDR318W, strain mcm21, stronger effect = lower value 0.649 | locus YDR334W, strain swr1, stronger effect = lower value 0.892 | locus YDR388W, stronger effect = lower value 0.837 | locus YDR392W, strain spt3, stronger effect = lower value 0.353 | locus YDR502C, strain sam2, stronger effect = lower value 0.736 | locus YER110C, stronger effect = lower value 0.728 | locus YER155C, strain BEM2 (second series), stronger effect = lower value 0.509 | locus YER155C, strain BEM2, stronger effect = lower value 0.575 | locus YER167W, strain BCK2, stronger effect = lower value 0.722 | locus YGL078C, strain dbp3, stronger effect = lower value 0.92 | locus YGL086W, strain mad1, stronger effect = lower value 0.678 | locus YGL167C, strain pmr1, stronger effect = lower value 0.887 | locus YGL173C, strain kem1, stronger effect = lower value 0.885 | locus YGL240W, strain doc1, stronger effect = lower value 0.741 | locus YGL248W, strain PDE1, stronger effect = lower value 0.672 | locus YGL253W, strain hxk2, stronger effect = lower value 0.807 | locus YGR135W, strain pre9, stronger effect = lower value 0.666 | locus YGR252W, strain gcn5, stronger effect = lower value 0.519 | locus YHR079C, strain IRE1 (second series), stronger effect = lower value 0.856 | locus YHR094C, strain hxt1, stronger effect = lower value 0.821 | locus YHR129C, strain ARP1, stronger effect = lower value 0.652 | locus YHR142W, strain chs7, stronger effect = lower value 0.679 | locus YHR200W, strain rpn10, stronger effect = lower value 0.822 | locus YIL066C, strain RNR3, stronger effect = lower value 0.697 | locus YIL125W, strain kgd1, stronger effect = lower value 0.895 | locus YIR030C, strain dcg1, stronger effect = lower value 0.842 | locus YJL092W, strain hpr5, stronger effect = lower value 0.9 | locus YJL095W, strain BCK1 (second series), stronger effect = lower value 0.898 | locus YJL129C, strain trk1, stronger effect = lower value 0.774 | locus YJL134W, strain LCB3, stronger effect = lower value 0.895 | locus YJL164C, strain tpk1, stronger effect = lower value 0.859 | locus YJL166W, strain qcr8, stronger effect = lower value 0.895 | locus YJL168C, strain set2, stronger effect = lower value 0.875 | locus YJL187C, strain SWE1 (second series), stronger effect = lower value 0.739 | locus YJR043C, strain POL32, stronger effect = lower value 0.742
0.297 (active) and 0.984 (inactive): locus YJL095W, strain BCK1, stronger effect = lower value
inactive: locus YAL021C, strain ccr4, stronger effect = lower value 0.963 | locus YBR231C, strain swc5, stronger effect = lower value 0.922 | locus YCR088W, strain abp1, stronger effect = lower value 0.928 | locus YDL005C, strain med2, stronger effect = lower value 0.947 | locus YDL040C, strain nat1, stronger effect = lower value 0.934 | locus YDR069C, strain doa4, stronger effect = lower value 0.923 | locus YDR159W, strain sac3, stronger effect = lower value 0.944 | locus YDR195W, strain ref2 1.07 | locus YDR297W, strain sur2, stronger effect = lower value 0.926 | locus YDR335W, strain msn5, stronger effect = lower value 0.942 | locus YEL003W, strain gim4, stronger effect = lower value 0.929 | locus YEL037C, strain rad23, stronger effect = lower value 0.937 | locus YEL061C, strain CIN8 (second series), stronger effect = lower value 0.929 | locus YER015W, strain faa2, stronger effect = lower value 0.935 | locus YER016W, strain bim1, stronger effect = lower value 0.927 | locus YER111C, strain swi4, stronger effect = lower value 0.929 | locus YFR010W, strain ubp6, stronger effect = lower value 0.938 | locus YGL227W, strain vid30, stronger effect = lower value 0.918 | locus YHR013C, strain ard1, stronger effect = lower value 0.87 | locus YHR027C, strain rpn1, stronger effect = lower value 0.954 | locus YHR030C, strain SLT2, stronger effect = lower value 0.978 | locus YHR079C, strain IRE1, stronger effect = lower value 0.975 | locus YIL073C, strain SPO22, stronger effect = lower value 0.792 | locus YJL115W, strain asf1, stronger effect = lower value 0.922 | locus YJL154C, strain vps35, stronger effect = lower value 0.935 | locus YJL187C, strain SWE1, stronger effect = lower value 0.929
